Laboratory results from PubChem BioAssay (Tox21).
Where “and” joins values, the source holds several entries; their conditions need not be identical. Equal values may be shown once. Results filed as inconclusive are left out. Where a call stands in place of a potency, no number is given. Unmarked numbers belong to inactive results. Calls of active or inactive are those of the source. Calls come from the whole dose curve; as a rule, active = well fitted activation curve with a large enough effect in the repeat runs; inconclusive = weak or mixed curves; inactive = no such curve, though single readings can be large or run the other way.

Target: Aryl hydrocarbon receptor (Homo sapiens) (UniProt P35869)
Sequence (P35869 whole entry, looked up): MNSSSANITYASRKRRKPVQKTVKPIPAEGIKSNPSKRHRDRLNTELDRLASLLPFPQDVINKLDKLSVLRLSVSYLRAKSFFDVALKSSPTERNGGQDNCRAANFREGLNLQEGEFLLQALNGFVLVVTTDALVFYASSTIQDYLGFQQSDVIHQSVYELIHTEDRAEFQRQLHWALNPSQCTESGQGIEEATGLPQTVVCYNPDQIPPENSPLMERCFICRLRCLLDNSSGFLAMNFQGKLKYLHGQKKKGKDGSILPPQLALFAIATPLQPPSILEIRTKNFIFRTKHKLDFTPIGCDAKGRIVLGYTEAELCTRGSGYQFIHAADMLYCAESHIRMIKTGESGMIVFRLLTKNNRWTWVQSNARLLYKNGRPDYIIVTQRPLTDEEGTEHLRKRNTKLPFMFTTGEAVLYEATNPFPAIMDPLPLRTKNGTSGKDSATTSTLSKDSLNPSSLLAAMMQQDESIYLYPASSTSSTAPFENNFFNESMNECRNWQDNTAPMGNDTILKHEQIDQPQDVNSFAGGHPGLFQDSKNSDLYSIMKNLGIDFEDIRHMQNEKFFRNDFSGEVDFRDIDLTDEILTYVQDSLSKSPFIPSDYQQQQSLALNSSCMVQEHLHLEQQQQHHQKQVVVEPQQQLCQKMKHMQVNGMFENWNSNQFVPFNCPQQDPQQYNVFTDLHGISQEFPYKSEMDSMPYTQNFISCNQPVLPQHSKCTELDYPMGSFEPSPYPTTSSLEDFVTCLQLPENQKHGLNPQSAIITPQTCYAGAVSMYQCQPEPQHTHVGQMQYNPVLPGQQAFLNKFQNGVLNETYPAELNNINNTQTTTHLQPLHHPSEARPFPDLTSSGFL
Test: qHTS assay to identify small molecule that activate the aryl hydrocarbon receptor (AhR) signaling pathway (AID 743085); note: nearly all actives have a fitted effect of over 15% in size;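 for activation: HG2L7.5c1 human HepG2 liver cells with stably integrated DRE-driven firefly reporter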
Conditions: HepG2 AhR-luc (HG2L7.5c1), luciferase, 24 h; series mostly up to 70.3 µM; activation: at the top concentration
Source text: U.S. Tox21 Program National Center for Advancing Translational Sciences [NCATS] NIH Chemical Genomics Center [NCGC] U.S. Environmental Protection Agency [EPA] National Institutes of Environmental Health Sciences [NIEHS] National Toxicology Program [NTP] U.S. Food and Drug Administration [FDA] Tox21 Assay overview: The Aryl hydrocarbon Receptor (AhR), a member of the family of basic helix-loop-helix transcription factors, is crucial to adaptive responses to environmental changes. AhR mediates cellular responses to environmental pollutants such as aromatic hydrocarbons through induction of phase I and II enzymes but also interacts with other nuclear receptor signaling pathways. A cell based HepG2-AhR-luc assay (HG2L7.5c1 cell line, developed by Dr. Michael S. Denison, University of California at Davis, was used to assess the activation of AhR. HepG2 (human hepatocellular carcinoma) cells were stably transfected with an Ah receptor-responsive firefly luciferase reporter gene plasmid containing 20 dioxin responsive elements and luciferase reporter gene. Increased luciferase activity can be used to identify the compounds that induce AhR activation.
Tox21 Assay Protocol Summary: 4000 cells in 5 uL/well were dispensed into white wall/solid bottom 1536-well plates using a Multidrop Combi (Thermo Fisher Scientific Inc., Waltham, MA) dispenser. After the assay plates were incubated at 37C for 5 h, 23 nL of compound or DMSO vehicle was transferred to the assay plates by a pintool station (Kalypsys, San Diego, CA). The plates were incubated at 37C for 24 hr. After 1 ul/well of CellTiter-Fluor reagent (Promega, Madison, WI) was added into the assay plates using a Flying Reagent Dispenser (FRD) (Aurora Discovery, CA), the assay plates were incubated at 37C for 30 min. The fluorescence intensity in the plates was measured using a ViewLux plate reader (PerkinElmer, Shelton, CT), followed by the addition of 4 uL of ONE-Glo Luciferase Assay reagent (Promega) using an FRD (Aurora Discovery). After the assay plates were incubated at room temperature for 30 min, luminescence intensity was measured using a ViewLux plate reader (Perkin Elmer).
Potency is the fitted concentration of half-maximal effect.

SMILES | Potency | activation
C=C(C#N)C(=O)OCC | inactive | 
C=C1C2CCC(C2)C1(C)C (stereo not given) | inactive | 
CCC(C)C=O (stereo not given) | inactive | 
NCCNCCNCCNCCN | inactive | 
Cn1c([N+](=O)[O-])cnc1COC(N)=O | inactive | 
CC1(C)CC(N=C=O)CC(C)(CN=C=O)C1 (stereo not given) | inactive | 
NCc1cccc(CN)c1 |  | 1.91%
Clc1cc(Cl)c(Cl)cc1Cl |  | -0.583%
c1ccc2ccccc2c1 | inactive | 
CC1=C(CC(=O)O)c2cc(F)ccc2/C1=C\c1ccc(S(C)=O)cc1 (stereo not given) | 13.3 µM (active) and 24.3 µM (active) | 
Oc1ccc2ccccc2c1 | 49.7 µM (active) and 27.3 µM (active) | 
CCCCCCCCCCCCOCC1CO1 (stereo not given) | inactive | 
Nc1cc(-c2ccncc2)c[nH]c1=O | inactive | 
CC(C)Cc1ccccc1 | inactive | 
Nc1nc2ncc(CNc3ccc(C(=O)N[C@@H](CCC(=O)O)C(=O)O)cc3)nc2c(=O)[nH]1 | inactive | 
O=S(=O)(O)c1cc(S(=O)(=O)O)c2c(N=Nc3ccccc3)c(O)ccc2c1 | inactive | 
O=C1CCCCC1 | inactive | 
CC1Cc2ccccc2N1NC(=O)c1ccc(Cl)c(S(N)(=O)=O)c1 (stereo not given) | inactive | 
CC[Si](OC(C)=O)(OC(C)=O)OC(C)=O |  | -0.756%
CC(C)n1c(/C=C/[C@@H](O)C[C@@H](O)CC(=O)O)c(-c2ccc(F)cc2)c2ccccc21 | 15 µM (active) | 

SMILES | Potency | activation
CCCCCCCCCCCCN | inactive | 
COCC(C)O (stereo not given) |  | 0.226%
O=C(Cl)c1c(Cl)c(Cl)c(C(=O)Cl)c(Cl)c1Cl | inactive | 
Oc1ccc2ccccc2c1N=Nc1ccccc1 | 3.06 µM (active) | 
CCOC(=O)/C=C\C(=O)OCC | inactive | 
CC#C[C@]1(O)CC[C@H]2[C@@H]3CCC4=CC(=O)CCC4=C3[C@@H](c3ccc(N(C)C)cc3)C[C@@]21C | inactive | 
CN(CCOc1ccc(CC2SC(=O)NC2=O)cc1)c1ccccn1 (stereo not given) | inactive | 
O=C(Oc1ccccc1)c1ccc(O)cc1 | inactive | 
O=[N+]([O-])C(CO)(CO)CO | inactive | 
Cc1ccc(N)c(S(=O)(=O)O)c1 | inactive | 
OC[C@@H](O)[C@@H](O)[C@H](O)[C@@H](O)CO | inactive | 
C=C1CC[C@H](O)CC1=C/C=C1\CCC[C@]2(C)[C@@H]([C@H](C)/C=C/[C@H](C)C(C)C)CC[C@@H]12 | inactive | 
Cc1ccc(C)c(C)c1 |  | -0.571% [at 95 µM]
CC(C)(N=C=O)c1cccc(C(C)(C)N=C=O)c1 | inactive | 
CC1CC(OC(=O)c2ccccc2O)CC(C)(C)C1 (stereo not given) | inactive | 
CS(=O)(=O)c1ccc([C@@H](O)[C@@H](CO)NC(=O)C(Cl)Cl)cc1 | inactive | 
O=C1O[C@H](CO)[C@@H](O)[C@H](O)[C@H]1O | inactive | 
OCCOCCOCCOCCO | inactive | 
NS(=O)(=O)c1cc2c(cc1Cl)NC=NS2(=O)=O | inactive | 
O=C(c1cc(O)c(O)c(O)c1)c1ccc(O)c(O)c1O | 15.4 µM (active) | 
